# How the values were obtained:
# [1] = system: Vero E6 infected with SARS-CoV-2; test: morphology score (similarity to uninfected cells); higher = more like uninfected cells; conditions: 24 h
# [2] = system: Vero E6 infected with SARS-CoV-2; test: SARS-CoV-2 infection rate relative to infected DMSO; higher = more infection, active = 60 or less; conditions: 24 h
SMILES,morphology score [1],SARS-CoV-2 infection rate [2]
COc1cc2c(cc1OC)CN(C(=O)[C@@H](NCc1ccncc1)C(C)(C)C)CC2 (10 µM),-0.115,105% (inactive)
CC(=O)N1CCC[C@H]1C(=O)N[C@@H](Cc1cnc[nH]1)C(=O)N[C@@H](CO)C(=O)N[C@@H](CS)C(=O)N[C@@H](CC(N)=O)C(N)=O (10 µM),0.0957,93% (inactive)
COc1ccc(Cl)cc1NC(=O)Nc1cc(C)nc2ccccc12 (10 µM),0.148,96.5% (inactive)
O=C1NS(=O)(=O)c2ccccc21 [saccharin] (10 µM),-0.085,106% (inactive)
CCn1c(=O)[nH]c2cc(Cl)c(Cl)cc21 (10 µM),0.171,83.5% (inactive)
NCCNCCNCCN [trientine] (10 µM),-0.00487,106% (inactive)
C=C(C)[C@@H]1CC=C(CO)CC1 [perillyl-alcohol] (10 µM),0.0351,100% (inactive)
CNCCCC1(c2ccccc2)OC(C)(C)c2ccccc21 (stereo not given) [talopram] (10 µM),-0.07,111% (inactive)
Nc1nc(Cl)nc2c1ncn2[C@@H]1O[C@H](CO)[C@@H](O)[C@H]1O [2-chloroadenosine] (10 µM),-0.0246,105% (inactive)
N#Cc1c(N(CC(=O)O)CC(=O)O)sc(C(=O)O)c1CC(=O)O [Strontium Ranelate] (10 µM),-0.000723,107% (inactive)
Nc1nccc2c1ncn2C1C=C(CO)C(O)C1O (stereo not given) [3-deazaneplanocin-A] (10 µM),-0.104,112% (inactive)
CN(C)C(=O)Oc1ccc[n+](C)c1 [mestinon] (10 µM),0.0902,121% (inactive)
O=C(NNc1ccccc1)c1ccncc1 [plurisin-1] (10 µM),-0.14,108% (inactive)
O=C(c1ccccn1)c1cnn2c(-c3ccncc3)ccnc12 [ocinaplon] (10 µM),-0.0527,117% (inactive)
"CCCC(O)C(CC)CO (stereo not given) [2-ethyl-1,3-hexanediol] (0.833333 µM)",-0.095,116% (inactive)
COc1ccccc1Oc1c(NS(=O)(=O)c2ccc(C(C)(C)C)cc2)nc(-c2ncccn2)nc1OCCO [bosentan] (10 µM),0.0268,112% (inactive)
Nc1ccc(S(N)(=O)=O)cc1 [sulfanilamide] (10 µM),0.0892,103% (inactive)
CO[C@H]1CC[C@H](N2C(=O)CNc3ncc(-c4ccc(C(C)(C)O)nc4)nc32)CC1 (0.833333 µM),0.21,82.5% (inactive)
NC(=O)c1nc(F)cnc1O [favipiravir] (10 µM),0.0924,104% (inactive)
Clc1ccc(N/N=C(\c2ccccc2)c2ccccn2)nc1 (10 µM),0.0534,103% (inactive)

SMILES,morphology score [1],SARS-CoV-2 infection rate [2]
O=C(CCCCCCC(=O)Nc1ccccc1)NO [vorinostat] (0.833333 µM),0.00344,118% (inactive)
O=C(O)/C=C/c1ccc(O)cc1 [naringeninic-acid] (10 µM),0.0231,102% (inactive)
C[C@@H](Oc1ccc2[nH]nc(/C=C/c3cnn(CCO)c3)c2c1)c1c(Cl)cncc1Cl (10 µM),-0.00865,120% (inactive)
Cc1cc(Nc2ccc(NC(=O)c3ccc(Nc4ccnc5ccccc45)cc3)cc2)nc(N)n1 (0.833333 µM),-0.0128,104% (inactive)
OC(c1ccccc1)C1CCN(CCc2ccccc2)CC1 (stereo not given) (10 µM),-0.103,106% (inactive)
COC1=C[C@@H]2[C@@H]3Cc4ccc(OC)c(O)c4[C@]2(CCN3C)CC1=O [sinomenine] (10 µM),0.141,122% (inactive)
CSC[C@H](N)C(=O)O [S-methylcysteine] (10 µM),0.000717,102% (inactive)
Cn1cc(-c2ccc3c(c2)CCN3C(=O)Cc2cccc(C(F)(F)F)c2)c2c(N)ncnc21 (0.833333 µM),0.029,92% (inactive)
CC(N)CCCC(C)(C)O (stereo not given) [heptaminol] (10 µM),-0.15,111% (inactive)
CN(C)CCc1c[nH]c2ccc(CS(=O)(=O)N3CCCC3)cc12 [almotriptan] (10 µM),0.00995,110% (inactive)
COc1ccc(S(=O)(=O)N2c3ccc(Cl)cc3[C@](O)(c3ccccc3Cl)[C@@H]2C(=O)N2CCC[C@H]2C(N)=O)cc1OC [relcovaptan] (10 µM),-0.0372,106% (inactive)
CCCOc1ccc2c(c1)CC[C@@H]1[C@@H]2CC[C@]2(C)[C@@H](OC)CC[C@@H]12 [promestriene] (10 µM),0.169,99.5% (inactive)
CCCN(CCC)[C@H]1CCc2ccc(O)cc2C1 [7-hydroxy-DPAT] (10 µM),-0.355,122% (inactive)
O=C1c2cc(Cl)ccc2OC2CCON12 (stereo not given) [seclazone] (10 µM),0.0763,102% (inactive)
CC1CS(=O)(=O)CCN1/N=C/c1ccc([N+](=O)[O-])o1 (stereo not given) [nifurtimox] (10 µM),0.0407,102% (inactive)
Cc1ccc(C[N+](C)(C)C)o1 [5-methylfurmethiodide] (10 µM),-0.123,117% (inactive)
COc1ccc(CNC(=O)Nc2ncc([N+](=O)[O-])s2)cc1 (10 µM),-0.141,106% (inactive)
Cn1ccc2cc3c(cc21)CCN3C(=O)Nc1cccnc1 (10 µM),0.204,99% (inactive)
c1cc(CN2CCCNCCNCCCNCC2)ccc1CN1CCCNCCNCCCNCC1 [plerixafor] (10 µM),0.0853,95.5% (inactive)
C1Cc2[nH]nc(-c3nn[nH]n3)c2C1 (10 µM),-0.0417,109% (inactive)

SMILES,morphology score [1],SARS-CoV-2 infection rate [2]
CC(C)(C=O)Cc1cc(C(C)(C)C)c(O)c(C(C)(C)C)c1 (10 µM),0.0771,94% (inactive)
CNC(=O)c1cc2c(cn1)[nH]c1ccccc12 (10 µM),0.241,85.5% (inactive)
Cc1c2oc3c(C)ccc(C(=O)N[C@@H]4C(=O)N[C@@H](C(C)C)C(=O)N5CCC[C@H]5C(=O)N(C)CC(=O)N(C)[C@@H](C(C)C)C(=O)O[C@@H]4C)c3nc-2c(C(=O)N[C@@H]2C(=O)N[C@@H](C(C)C)C(=O)N3CCC[C@H]3C(=O)N(C)CC(=O)N(C)[C@@H](C(C)C)C(=O)O[C@@H]2C)c(N)c1=O [actinomycin-d] (0.833333 µM),0.164,93% (inactive)
CS[C@H]1SC[C@H]2C(=O)N(C)[C@@H](C(C)C)C(=O)OC[C@@H](NC(=O)c3cnc4ccccc4n3)C(=O)N[C@@H](C)C(=O)N(C)[C@@H]1C(=O)N(C)[C@@H](C(C)C)C(=O)OC[C@@H](NC(=O)c1cnc3ccccc3n1)C(=O)N[C@@H](C)C(=O)N2C [echinomycin] (0.833333 µM),-0.0512,96% (inactive)
COc1cc(N2CCC(O)CC2)ccc1Nc1cc(Nc2ccccc2S(=O)(=O)C(C)C)c2cc[nH]c2n1 (0.833333 µM),-0.0202,106% (inactive)
COc1nc(C)nc(Cl)c1NC1=NCCN1 [moxonidine] (10 µM),0.0753,102% (inactive)
CNS(=O)(=O)CCc1ccc2[nH]cc(C3CCN(C)CC3)c2c1 [naratriptan] (10 µM),0.0727,104% (inactive)
CC/C(=C(\c1ccccc1)c1ccc(OCCN(C)C)cc1)c1ccccc1 [tamoxifen] (0.833333 µM),0.135,95.5% (inactive)
CN1CCN(CCCN2c3ccccc3Sc3ccc(S(=O)(=O)N(C)C)cc32)CC1 [thioproperazine] (10 µM),0.251,102% (inactive)
Cc1ccc(C(=O)Nc2ccc(CN3CCN(C)CC3)c(C(F)(F)F)c2)cc1C#Cc1cnc2[nH]ncc2c1 (10 µM),0.453,98% (inactive)
CC(=O)c1ccc(S(=O)(=O)NC(=O)NC2CCCCC2)cc1 [acetohexamide] (10 µM),0.11,100% (inactive)
CCCC(=O)Nc1ccc(OCC(O)CNC(C)C)c(C(C)=O)c1 (stereo not given) [acebutolol] (10 µM),-0.0282,113% (inactive)
Clc1cccc(SC2CCNCC2)n1 [anpirtoline] (10 µM),0.0464,106% (inactive)
C=C(c1ccc(C(=O)O)cc1)c1cc2c(cc1C)C(C)(C)CCC2(C)C [bexarotene] (10 µM),0.18,108% (inactive)
CC(=O)O[C@]1(C(C)=O)CC[C@H]2[C@@H]3C=C(C)C4=CC(=O)CC[C@@H]4[C@H]3CC[C@@]21C [nomegestrol-acetate] (10 µM),0.147,95% (inactive)
CC1=CC(=C(c2ccc(N)cc2)c2ccc(N)cc2)C=CC1=N [basic-fuchsin] (0.833333 µM),0.163,97.5% (inactive)
CCC[C@H](Nc1nc(-c2ccc(NC(=O)NCC)c(OC)c2)ncc1C)c1cccnc1 (10 µM),-0.29,116% (inactive)
CC(=O)N[C@H](Cc1ccc2ccccc2c1)C(=O)N[C@H](Cc1ccc(Cl)cc1)C(=O)N[C@H](Cc1cccnc1)C(=O)N[C@@H](CO)C(=O)N[C@@H](Cc1ccc(NC(=O)[C@@H]2CC(=O)NC(=O)N2)cc1)C(=O)N[C@H](Cc1ccc(NC(N)=O)cc1)C(=O)N[C@@H](CC(C)C)C(=O)N[C@@H](CCCCNC(C)C)C(=O)N1CCC[C@H]1C(=O)N[C@H](C)C(N)=O [degarelix] (10 µM),-0.277,115% (inactive)
C/C(=N\Nc1nnc2c(n1)[nH]c1c(C)cccc12)c1ccccn1 (10 µM),0.01,107% (inactive)
CCCN1CCCC[C@H]1C(=O)Nc1c(C)cccc1C [ropivacaine] (10 µM),0.0192,104% (inactive)

# Source: the supplement of paper PMC13380429
